In the supplement of paper PMC10849652:
About 7,900 targets were measured; listed, in parts, are those with a hit and a random draw of the rest. About 0.6% of all pairs of compound and target were hits. Values without a mark were called inactive.

How the values were obtained:
Assay in all cases: log2 fold change, soluble protein after heating vs DMSO (PISA); higher = thermal stabilisation; K562 cells, 10 uM, 30 min; active = over 0.2 and 3.5 SD of the protein, either way, in both replicates (recomputed)
[1] = compound: COC1=CC=C(C=C1)CN2C=CC3=C2C=C(C=C3)C(=O)NO
How it was run: (§1)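 Soluble protein was quantified by TMTpro 16plex LC-MS/MS after channel sums were equalised. It was obtained as the supernatant after 21,000xg for 90 min from pooled aliquots of K562 cells (2×10^6 cells/mL, 10 μM compound, 30 min) heated for 3 min across 48°C-58°C and extracted in PBS with 0.5% NP-40 at 4°C. Thermal stability values are relative to control samples and come from duplicates. They are given as log2 fold changes.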

filanesib = compound: CON(C)C(=O)N1N=C(c2cc(F)ccc2F)S[C@@]1(CCCN)c1ccccc1 [filanesib]
How it was run: as §1

zotarolimus = compound: CO[C@H]1C[C@@H]2CC[C@@H](C)[C@@](O)(O2)C(=O)C(=O)N2CCCC[C@H]2C(=O)O[C@H]([C@H](C)C[C@@H]2CC[C@H](n3cnnn3)[C@H](OC)C2)CC(=O)[C@H](C)/C=C(\C)[C@@H](O)[C@@H](OC)C(=O)[C@H](C)C[C@H](C)/C=C/C=C/C=C/1C [zotarolimus]
How it was run: as §1

idasanutlin = compound: COc1cc(C(=O)O)ccc1NC(=O)[C@@H]1N[C@@H](CC(C)(C)C)[C@](C#N)(c2ccc(Cl)cc2F)[C@H]1c1cccc(Cl)c1F [idasanutlin]
How it was run: as §1

alisertib = compound: COc1cc(Nc2ncc3c(n2)-c2ccc(Cl)cc2C(c2c(F)cccc2OC)=NC3)ccc1C(=O)O [alisertib]
How it was run: as §1

[2] = compound: COc1cc2nc(-c3cc(F)ccc3O)nc(N[C@@H]3CNC[C@H]3C(C)(C)O)c2cc1OC
How it was run: as §1

gefitinib = compound: COc1cc2ncnc(Nc3ccc(F)c(Cl)c3)c2cc1OCCCN1CCOCC1 [gefitinib]
How it was run: as §1

[3] = compound: COc1cccc2cc(-c3nc([C@H]4CC[C@H](C(=O)O)CC4)n4ncnc(N)c34)[nH]c12
How it was run: as §1

lapatinib = compound: CS(=O)(=O)CCNCc1ccc(-c2ccc3ncnc(Nc4ccc(OCc5cccc(F)c5)c(Cl)c4)c3c2)o1 [lapatinib]
How it was run: as §1

pictilisib = compound: CS(=O)(=O)N1CCN(Cc2cc3nc(-c4cccc5[nH]ncc45)nc(N4CCOCC4)c3s2)CC1 [pictilisib]
How it was run: as §1

Chain of UniProt Q9BUB7 (Q9BUB7 whole entry, looked up): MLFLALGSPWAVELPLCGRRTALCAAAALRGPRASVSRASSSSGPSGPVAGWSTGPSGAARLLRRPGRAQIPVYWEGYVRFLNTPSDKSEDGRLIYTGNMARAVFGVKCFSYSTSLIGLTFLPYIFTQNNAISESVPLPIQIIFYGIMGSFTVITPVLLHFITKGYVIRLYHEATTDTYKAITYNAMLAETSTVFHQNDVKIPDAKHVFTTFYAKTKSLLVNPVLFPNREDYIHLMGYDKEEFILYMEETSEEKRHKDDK
Chain of UniProt O95155 (O95155 whole entry, looked up): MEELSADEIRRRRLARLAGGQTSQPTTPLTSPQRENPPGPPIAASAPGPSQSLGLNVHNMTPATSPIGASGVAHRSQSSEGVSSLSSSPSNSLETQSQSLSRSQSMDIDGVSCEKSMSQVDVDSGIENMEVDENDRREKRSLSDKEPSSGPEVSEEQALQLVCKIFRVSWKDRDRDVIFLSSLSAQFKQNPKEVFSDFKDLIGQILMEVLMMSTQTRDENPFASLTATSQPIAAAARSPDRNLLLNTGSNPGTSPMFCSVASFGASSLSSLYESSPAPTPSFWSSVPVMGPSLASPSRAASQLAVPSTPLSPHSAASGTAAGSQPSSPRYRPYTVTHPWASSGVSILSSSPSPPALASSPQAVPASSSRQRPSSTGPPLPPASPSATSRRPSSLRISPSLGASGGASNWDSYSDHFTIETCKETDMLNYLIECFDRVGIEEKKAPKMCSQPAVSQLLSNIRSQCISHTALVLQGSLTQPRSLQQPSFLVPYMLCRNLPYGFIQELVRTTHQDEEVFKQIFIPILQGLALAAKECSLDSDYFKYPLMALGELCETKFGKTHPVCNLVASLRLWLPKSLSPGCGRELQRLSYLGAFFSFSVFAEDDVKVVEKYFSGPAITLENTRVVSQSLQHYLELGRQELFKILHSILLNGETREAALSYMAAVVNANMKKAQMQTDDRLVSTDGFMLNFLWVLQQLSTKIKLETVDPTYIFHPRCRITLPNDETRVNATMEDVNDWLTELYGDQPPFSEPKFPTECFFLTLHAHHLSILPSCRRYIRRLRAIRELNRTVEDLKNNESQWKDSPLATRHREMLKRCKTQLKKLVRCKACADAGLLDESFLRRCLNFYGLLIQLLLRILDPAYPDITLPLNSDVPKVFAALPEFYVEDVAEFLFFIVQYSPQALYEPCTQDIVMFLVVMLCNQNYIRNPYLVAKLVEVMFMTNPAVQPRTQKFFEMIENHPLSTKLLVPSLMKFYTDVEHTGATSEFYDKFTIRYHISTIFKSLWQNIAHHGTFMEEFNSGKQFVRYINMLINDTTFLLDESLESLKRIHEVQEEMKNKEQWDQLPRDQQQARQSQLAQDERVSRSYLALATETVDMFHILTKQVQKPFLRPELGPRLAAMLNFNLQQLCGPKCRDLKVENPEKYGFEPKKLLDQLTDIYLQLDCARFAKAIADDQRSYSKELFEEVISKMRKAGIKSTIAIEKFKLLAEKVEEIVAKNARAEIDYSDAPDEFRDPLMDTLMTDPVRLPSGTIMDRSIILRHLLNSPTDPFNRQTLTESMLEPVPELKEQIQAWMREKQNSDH
Chain of UniProt Q86SZ2 (Q86SZ2 whole entry, looked up): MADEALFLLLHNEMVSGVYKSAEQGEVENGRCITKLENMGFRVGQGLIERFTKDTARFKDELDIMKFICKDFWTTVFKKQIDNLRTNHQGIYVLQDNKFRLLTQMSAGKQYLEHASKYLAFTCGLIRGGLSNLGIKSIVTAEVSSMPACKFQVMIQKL
Chain of UniProt A3KMH1 (A3KMH1 whole entry, looked up): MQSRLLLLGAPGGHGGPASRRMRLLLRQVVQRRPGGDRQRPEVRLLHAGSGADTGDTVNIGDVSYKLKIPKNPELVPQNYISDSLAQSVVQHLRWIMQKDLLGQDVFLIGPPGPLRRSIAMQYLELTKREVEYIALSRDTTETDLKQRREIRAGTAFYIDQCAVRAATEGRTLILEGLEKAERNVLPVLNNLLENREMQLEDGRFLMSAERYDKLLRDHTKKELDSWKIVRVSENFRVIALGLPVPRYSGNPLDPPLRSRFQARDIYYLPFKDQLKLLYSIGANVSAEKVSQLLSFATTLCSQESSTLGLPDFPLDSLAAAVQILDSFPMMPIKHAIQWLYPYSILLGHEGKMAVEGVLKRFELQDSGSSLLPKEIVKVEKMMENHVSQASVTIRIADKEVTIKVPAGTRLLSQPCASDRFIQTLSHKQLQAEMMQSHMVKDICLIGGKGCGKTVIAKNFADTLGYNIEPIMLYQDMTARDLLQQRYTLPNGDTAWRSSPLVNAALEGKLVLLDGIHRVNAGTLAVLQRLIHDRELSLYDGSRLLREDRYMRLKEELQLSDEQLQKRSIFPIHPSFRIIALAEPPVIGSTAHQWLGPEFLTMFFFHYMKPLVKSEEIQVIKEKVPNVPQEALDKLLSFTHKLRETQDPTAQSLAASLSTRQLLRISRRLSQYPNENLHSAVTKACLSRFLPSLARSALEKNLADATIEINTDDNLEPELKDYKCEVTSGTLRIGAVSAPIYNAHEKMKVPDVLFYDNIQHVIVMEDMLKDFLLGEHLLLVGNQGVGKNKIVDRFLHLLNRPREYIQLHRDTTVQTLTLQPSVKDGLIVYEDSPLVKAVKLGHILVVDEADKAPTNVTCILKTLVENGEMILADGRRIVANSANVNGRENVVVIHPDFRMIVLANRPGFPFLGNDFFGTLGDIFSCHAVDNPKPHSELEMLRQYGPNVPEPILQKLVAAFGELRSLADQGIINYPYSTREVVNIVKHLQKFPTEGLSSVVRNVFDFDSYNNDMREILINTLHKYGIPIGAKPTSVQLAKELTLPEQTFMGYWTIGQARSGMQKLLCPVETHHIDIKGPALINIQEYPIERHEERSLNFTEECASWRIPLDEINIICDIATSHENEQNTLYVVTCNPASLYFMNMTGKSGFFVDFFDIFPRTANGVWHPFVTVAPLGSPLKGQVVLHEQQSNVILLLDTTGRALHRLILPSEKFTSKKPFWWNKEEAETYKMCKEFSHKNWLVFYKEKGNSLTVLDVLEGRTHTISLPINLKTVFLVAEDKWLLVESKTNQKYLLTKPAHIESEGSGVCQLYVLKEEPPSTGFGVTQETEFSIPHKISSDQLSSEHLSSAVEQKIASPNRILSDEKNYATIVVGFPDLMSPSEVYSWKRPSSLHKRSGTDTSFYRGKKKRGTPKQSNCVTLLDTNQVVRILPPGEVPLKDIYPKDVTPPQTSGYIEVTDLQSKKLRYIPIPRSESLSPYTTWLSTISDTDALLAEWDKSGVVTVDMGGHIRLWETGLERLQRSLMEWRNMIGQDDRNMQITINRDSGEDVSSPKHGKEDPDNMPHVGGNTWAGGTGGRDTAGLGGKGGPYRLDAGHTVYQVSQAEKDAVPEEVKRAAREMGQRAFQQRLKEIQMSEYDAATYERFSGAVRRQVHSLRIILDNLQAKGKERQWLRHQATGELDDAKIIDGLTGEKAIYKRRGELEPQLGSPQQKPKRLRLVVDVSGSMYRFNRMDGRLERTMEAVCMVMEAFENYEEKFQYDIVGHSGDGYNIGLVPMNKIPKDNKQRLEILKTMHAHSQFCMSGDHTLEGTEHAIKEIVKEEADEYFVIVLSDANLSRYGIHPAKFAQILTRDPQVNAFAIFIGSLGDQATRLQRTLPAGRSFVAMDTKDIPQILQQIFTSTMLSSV
Chain of UniProt Q9Y2L5 (Q9Y2L5 whole entry, looked up): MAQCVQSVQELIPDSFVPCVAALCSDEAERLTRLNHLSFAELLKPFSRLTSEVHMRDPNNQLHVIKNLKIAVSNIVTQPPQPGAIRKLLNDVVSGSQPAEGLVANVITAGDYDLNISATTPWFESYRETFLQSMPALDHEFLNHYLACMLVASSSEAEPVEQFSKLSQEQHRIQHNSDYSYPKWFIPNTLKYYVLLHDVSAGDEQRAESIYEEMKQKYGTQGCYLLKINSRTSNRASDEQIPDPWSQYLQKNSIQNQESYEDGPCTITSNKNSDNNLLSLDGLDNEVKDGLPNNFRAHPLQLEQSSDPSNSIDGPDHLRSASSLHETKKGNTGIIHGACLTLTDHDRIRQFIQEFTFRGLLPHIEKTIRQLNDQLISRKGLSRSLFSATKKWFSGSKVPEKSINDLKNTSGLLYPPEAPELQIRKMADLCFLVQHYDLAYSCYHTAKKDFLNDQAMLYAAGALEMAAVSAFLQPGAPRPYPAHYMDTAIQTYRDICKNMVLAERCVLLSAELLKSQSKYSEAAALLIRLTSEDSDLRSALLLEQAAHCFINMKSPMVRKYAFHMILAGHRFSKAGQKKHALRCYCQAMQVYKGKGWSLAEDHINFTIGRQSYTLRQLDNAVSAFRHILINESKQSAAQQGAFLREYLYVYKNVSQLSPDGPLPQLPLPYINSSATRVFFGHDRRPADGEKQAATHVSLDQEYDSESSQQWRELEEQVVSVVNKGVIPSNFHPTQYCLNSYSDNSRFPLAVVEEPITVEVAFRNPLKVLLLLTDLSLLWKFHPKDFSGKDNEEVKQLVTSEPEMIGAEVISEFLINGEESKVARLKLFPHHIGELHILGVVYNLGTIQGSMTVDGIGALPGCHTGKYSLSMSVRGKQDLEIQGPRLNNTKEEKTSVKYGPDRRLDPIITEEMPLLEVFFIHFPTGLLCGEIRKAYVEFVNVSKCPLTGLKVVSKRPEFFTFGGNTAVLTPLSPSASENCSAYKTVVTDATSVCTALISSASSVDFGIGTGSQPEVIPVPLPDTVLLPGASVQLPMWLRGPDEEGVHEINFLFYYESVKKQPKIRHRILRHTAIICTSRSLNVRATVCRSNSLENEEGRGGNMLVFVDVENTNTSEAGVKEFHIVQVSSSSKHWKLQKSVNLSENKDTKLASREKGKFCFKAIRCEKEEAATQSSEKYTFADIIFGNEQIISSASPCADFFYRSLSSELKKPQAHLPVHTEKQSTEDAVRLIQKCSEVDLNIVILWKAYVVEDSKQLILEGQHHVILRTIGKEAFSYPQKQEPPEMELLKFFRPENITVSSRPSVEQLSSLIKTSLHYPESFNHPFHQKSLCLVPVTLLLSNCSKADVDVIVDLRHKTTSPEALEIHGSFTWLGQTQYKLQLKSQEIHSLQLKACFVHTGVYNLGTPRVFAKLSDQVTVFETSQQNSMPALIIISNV

| Target | log2 fold change [1] | log2 fold change (filanesib) | log2 fold change (zotarolimus) | log2 fold change (idasanutlin) | log2 fold change (alisertib) | log2 fold change [2] | log2 fold change (gefitinib) | log2 fold change [3] | log2 fold change (lapatinib) | log2 fold change (pictilisib) |
| --- | --- | --- | --- | --- | --- | --- | --- | --- | --- | --- |
| UCHL5 isoform 3 (UniProt Q9Y5K5) | 0.229 | -0.13 | 0.227 | 0.057 | 0.072 | 0.036 | -0.04 | 0.16 | -0.07 |  |
| UBE4B isoform 4 (UniProt O95155) | 0.04 | -0.009 | -0.008 | -0.031 | -0.035 | 0.021 | -0.048 | 0.021 | -0.01 | 0.063 |
| WASHC5 (UniProt Q12768) | -0.059 | -0.017 | 0.043 | 0.034 | -0.088 | 0.083 | 0.044 | -0.021 | -0.024 | -0.05 |
| TNFRSF10A (UniProt O00220) | -0.046 | 0.028 | -0.035 | 0.058 | -0.021 | 0.024 | -0.012 | -0.002 | -0.073 | 0.304 (active) |
| TRAPPC6B (UniProt Q86SZ2) | 0.055 | -0.023 | 0.012 | -0.023 | -0.009 | -0.003 | 0.042 | 0.028 | 0.019 | 0.02 |
| TMEM263 (UniProt Q8WUH6) | -0.096 | -0.654 (active) | -0.038 | -0.09 | -0.043 | -0.789 (active) | -0.042 | 0.065 | -0.045 | -0.208 |
| TRAPPC8 (UniProt Q9Y2L5) | 0.032 | -0.017 | 0.03 | -0.059 | 0.003 | 0.013 | 0.009 | -0.021 | 0.021 | -0.001 |
| TMEM70 (UniProt Q9BUB7) | -0.041 | -0.157 | -0.009 | -0.016 | 0.126 | -0.118 | -0.026 | 0.106 | -0.039 | 0.059 |
| VWA8 (UniProt A3KMH1) | -0.025 | -0.052 | -0.027 | -0.119 | -0.037 | 0.006 | 0.011 | 0.077 | 0 | 0.01 |
| UBC (UniProt P0CG48) | -0.064 | 0.09 | 0.048 | 0 | -0.002 | 0.06 | 0.038 | 0.018 | -0.101 | 0.008 |
| WDR11 (UniProt Q9BZH6) | -0.069 | 0.027 | -0.058 | -0.124 | -0.062 | 0.104 | -0.016 | 0.094 | -0.094 | 0.094 |
| USP24 (UniProt Q9UPU5) | -0.03 | -0.179 | 0.397 (active) | -0.342 (active) | -0.008 | 0.116 | 0.099 | 0.385 (active) | 0.019 | 0.258 |
| WDR47 (UniProt O94967) | 0.057 | -0.014 | -0.006 | -0.071 | 0.21 | -0.029 | -0.001 | 0.061 | -0.007 | 0.077 |
| XPOT (UniProt O43592) | 0.011 | -0.052 | 0.022 | -0.073 | -0.059 | 0.033 | -0.023 | -0.046 | -0.028 | 0.023 |
| VPS35L (UniProt Q7Z3J2) | 0.028 | 0.049 | -0.016 | -0.118 | 0.041 | 0.058 | 0.059 | -0.032 | -0.05 | 0.061 |
